PKM2 activator: activators of human pyruvate kinase M2; P14618; Potency, µM (series often up to 57.5 µM), actives largely listed as activators; AID 1631; purified PKM2, Kinase-Glo ATP luminescence, activation; response scale: 0% is enzyme alone, no compound; hit rate 0.34% among 260,000; note: nearly all actives have a fitted effect of over 55% in size
Target sequence (P14618 whole entry, looked up): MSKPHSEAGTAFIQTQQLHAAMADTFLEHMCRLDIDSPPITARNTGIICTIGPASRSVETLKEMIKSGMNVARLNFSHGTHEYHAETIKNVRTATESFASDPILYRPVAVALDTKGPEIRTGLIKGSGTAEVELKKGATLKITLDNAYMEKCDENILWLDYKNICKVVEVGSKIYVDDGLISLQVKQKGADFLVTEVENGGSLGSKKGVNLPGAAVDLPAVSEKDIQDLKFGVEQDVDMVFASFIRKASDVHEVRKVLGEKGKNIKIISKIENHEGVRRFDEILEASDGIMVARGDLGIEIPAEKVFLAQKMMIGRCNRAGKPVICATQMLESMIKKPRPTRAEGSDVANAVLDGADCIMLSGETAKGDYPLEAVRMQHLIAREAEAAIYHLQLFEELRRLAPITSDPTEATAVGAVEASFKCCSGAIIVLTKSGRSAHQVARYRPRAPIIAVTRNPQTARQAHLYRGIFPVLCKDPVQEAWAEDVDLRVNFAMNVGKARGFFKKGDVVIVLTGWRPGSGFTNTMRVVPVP
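Purified hPK-M2 (>95% pure) converted ADP (0.1 mM final) to ATP with 0.5 mM PEP in 50 mM imidazole pH7.2, KCl, MgCl2, Tween 20, BSA; 1 h at room temperature. ATP detected by Kinase-Glo luminescence.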
EPAC2 antag: blocks human EPAC2 exchange factor. Q8WZA2. AID 720708. hit rate 0.18% among 360,000. EPAC2 GEF exchange of Rap1B-BODIPY-GDP, fluorescence. Potency, µM (titrated, usually from 114 µM), hits mostly inhibitors; note: nearly all actives have a fitted effect of over 45% in size
EPAC1 antagonist: blocks human EPAC1 exchange factor; O95398; EPAC1 GEF assay, Rap1b-BODIPY-GDP exchange fluorescence; Potency, µM (highest dose often 115 µM), hits mostly inhibitors; hit rate 0.14% among 360,000; AID 720709; note: nearly all actives have a fitted effect of over 50% in size
IL2 activator: activates IL-2 in a cell-based reporter assay; IL-2 activation reporter assay, cell-based qHTS; stimulated with anti-CD3/CD4/CD28 beads; in transgenic mouse T cells; AID 652025; activation, % (series mostly up to about 46 µM); hit rate 0.065% among 360,000; in the data active = activation above about 50%; inconclusive = mostly about 30% to 49%
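Screening format: compound pinned onto unstimulated transgenic mouse T cells, 60 min incubation, then anti-CD3/anti-CD4/anti-CD28 bead stimulation for 18 hours at 37 degrees C, followed by EGFP and DsRed detection.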
EPAC2 ag: EPAC2 (human) agonism; AID 720711; Q8WZA2; EPAC2 activation, biochemical qHTS; response scale: 100% = 6.5 mM cAMP response; hit rate 0.079% among 360,000; Potency, µM (doses to about 154 µM), hits mostly activators; note: nearly all actives have a fitted effect of over 50% in size
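In this primary screen, activation is scored as increased exchange of BODIPY-GDP from Rap1B by 100 nM EPAC2, with 50 uM GDP as competitor. Signal is normalized to the 6.5 mM cAMP agonist control.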
EPAC1 agonist: agonists of human EPAC1; Potency, µM (series often up to 154 µM), usual class: activators; hit rate 0.073% among 360,000; EPAC1 agonist qHTS, biochemical assay; response scale: 100% = response to 6.5 mM cAMP; O95398; note: nearly all actives have a fitted effect of over 60% in size
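Compounds were pinned as a concentration titration into mixtures of EPAC1 (100 nM), BODIPY-GDP-loaded Rap1B (250 nM) and GDP (50 uM). After 5 min at room temperature, fluorescence was followed for 30 min; activity was scaled to 6.5 mM cAMP.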
Of the large screens only hits and unclear results are named; the others gave an inactive call. Only some compounds are listed: those with a hit (about 0.64% of all), similar ones and a draw of the others. Unless noted, calls come from the whole dose curve; as a rule, active = well fitted curve in the direction sought with a large enough effect; inconclusive = small, poorly fitted or top-dose-only effect, or another doubt; inactive = no such curve, though single readings can be large; an effect the other way counts as inactive or inconclusive.

CCOc1cc(/C=C2\CCCc3c2nc2ccccc2c3C(=O)O)ccc1OC	EPAC2 ag 100µM, EPAC1 agonist 100µM
CCCCOC(=O)Nc1ccc(S(=O)(=O)Nc2ncccn2)cc1	none
Nc1ccccc1C(=O)N1CCc2ccccc21	none
Cn1c(CCNC(=O)c2ccco2)nc2cc(NS(=O)(=O)c3ccc(Cl)cc3)ccc21	PKM2 activator 16µM
Cc1csc(SCC(=O)c2ccc(S(=O)(=O)N3CCOCC3)cc2)n1	PKM2 activator 28µM
CC1=NN(c2nc(-c3ccccc3)cs2)C(=O)C1	EPAC1 antagonist 79µM
O=C(CCCc1c[nH]c2ccccc12)N1CCN(S(=O)(=O)c2cccs2)CC1	PKM2 activator 1.6µM
CC(C)n1c(SCC(N)=O)nc2c1c(=O)[nH]c(=O)n2C	none
COc1cc(S(=O)(=O)N(Cc2cccs2)CC2CCCO2)ccc1-n1cnnn1 (configuration not stated)	none
O=c1ccc2[n+]([O-])c3ccc(O)cc3oc-2c1	none
CCN(CC)c1ccc2c(c1)oc(=O)c1c(Cl)cc(=O)oc12	EPAC2 ag 89µM
CCc1ccc(/C=C2/SC(=S)N(CCCC(=O)Nc3ccccc3C(=O)O)C2=O)cc1	EPAC2 antag inconclusive, EPAC1 antagonist 40µM
O=C1NC(=S)SC1=Cc1ccc(Cl)cc1	EPAC2 antag 50µM, EPAC1 antagonist inconclusive (no result: PKM2 activator)
COc1ccc(NC(=O)CCNC(=O)C2CCN(S(=O)(=O)c3ccc(F)cc3)CC2)cc1OC	PKM2 activator 4.5µM
Clc1cccc(Cl)c1CSc1cc2c(nn1)-c1ccccc1CC2	IL2 activator 51
CCS(=O)(=O)N1Cc2cc(C(=O)NCC3CC3)nc(-c3cccc(-c4cccnc4)c3)c2[C@@H]1CCO	none (no result: PKM2 activator)
NS(=O)(=O)c1ccc(NC(=O)COC(=O)CCCN2C(=O)c3cccc4cccc(c34)C2=O)cc1	none (no result: PKM2 activator)
Nc1ccnc(=O)[nH]1	none (no result: PKM2 activator)
[N-]=[N+]=CC(=O)C(Cc1ccccc1)N1C(=O)c2ccccc2C1=O (configuration not stated)	PKM2 activator 11.2µM
Cc1ccc2[nH]c(=O)c3cc(C(=O)N4CCN(C(=O)c5ccco5)CC4)sc3c2c1	PKM2 activator 16µM, EPAC2 ag inconclusive
Cc1nc(C)c(-c2csc(Nc3ccc(C(=O)O)c(O)c3)n2)s1	EPAC2 antag 10µM, EPAC1 antagonist inconclusive
CCOC(=O)c1c(NC(=O)CC2Sc3ccc(C(F)(F)F)cc3NC2=O)sc(C)c1C (configuration not stated)	none
COc1cc2c3nnc(-c4ccc(F)cc4)c-3cn(Cc3cccc(C)c3)c2cc1OC	IL2 activator 217.8, EPAC2 ag inconclusive
COc1ccccc1NC(=O)CN(c1ccc([N+](=O)[O-])cc1)S(=O)(=O)c1ccccc1	PKM2 activator 10µM
Oc1ccc(NCc2cccs2)cc1	EPAC1 antagonist 56µM
Cc1ccc(Cn2nc3c4cc(F)ccc4n(Cc4ccc(F)cc4)cc-3c2=O)cc1	none (no result: PKM2 activator)
COc1ccc(NC(=O)CN(c2ccc([N+](=O)[O-])cc2)S(=O)(=O)c2ccccc2)c(OC)c1	none
Nc1ccc(-c2c3ccc(=O)cc-3oc3cc(O)ccc23)c(C(=O)O)c1	EPAC2 ag 126µM, EPAC1 agonist 100µM (no result: PKM2 activator)
CCc1nc(SCC(=O)Nc2ccc(OC)cc2[N+](=O)[O-])n[nH]1	PKM2 activator 25µM
Cc1ccc2[nH]cc(/C=C/c3cc[n+](C)cc3)c2c1	IL2 activator 71, EPAC2 ag inconclusive, EPAC1 agonist 100µM (no result: PKM2 activator)
CCc1ccc2c(c1)NC(=O)C2(C)Cc1ccccc1 (configuration not stated)	none (no result: PKM2 activator)
CN(C)c1cccc(Nc2ccc(-c3ccc(OC(F)(F)F)cc3)cn2)c1	none (no result: PKM2 activator)
O=C1S/C(=C\c2ccc(N3CCOCC3)o2)C(=O)N1c1ccccc1	EPAC2 ag 89µM
CCOC(=O)Cn1c2ccc(OC)cc2c2nc3ccccc3nc21	IL2 activator 51
O=c1c2ccccc2nc(/C=C/c2cccnc2)n1CCc1ccccc1	EPAC1 antagonist 79µM
Cn1cccc1/C=C1\CCC/C(=C\c2cccn2C)C1=O	EPAC2 antag inconclusive, EPAC1 agonist 100µM
CC(NS(=O)(=O)c1ccc(Cl)cc1)C(=O)OCC(=O)Nc1ccc(N(C)C)cc1 (configuration not stated)	none (no result: PKM2 activator)
O=C(N/N=C/c1ccsc1)c1ccc2ccccc2n1	none
O=C(CSc1nc2ccccc2n1Cc1ccccc1Cl)N/N=C/c1ccccc1C(=O)O	PKM2 activator 25µM, EPAC2 antag inconclusive
Cc1cccc(Cn2cnc3ccccc32)c1	none
COc1ccc2cc(-c3[nH]ncc3CN3C[C@@H]4CCC[C@H]3C4)ccc2c1	none
COc1cc(/C=C2/C(=O)NN(c3ccc(Cl)c(Cl)c3)C2=O)cc([N+](=O)[O-])c1O	EPAC1 antagonist inconclusive (no result: PKM2 activator)
COc1ccccc1/C=N\NC(=O)c1ccc(COc2ccc(C)c(C)c2)o1	none (no result: PKM2 activator)
O=C(COC(=O)C1(c2ccccc2F)CCCC1)NCc1ccc2c(c1)OCO2	IL2 activator 65
COC1=CC(=O)c2c(ccc3ncnc(N)c23)C1=O	EPAC2 antag 40µM, EPAC1 antagonist 40µM (no result: PKM2 activator)
CCc1ccc2c(c1)NC(=O)C2(C)Cc1ccc(C(F)(F)F)o1 (configuration not stated)	EPAC2 antag 20µM (no result: PKM2 activator)
CCN(CC)c1ccc2c(C)c(Cl)c(=O)oc2c1	EPAC2 antag inconclusive
CCN(CC)c1nc2ccccc2nc1C(C#N)C(=O)NCCCOC (configuration not stated)	none
O=C(Nc1nc2ccc(Cl)cc2s1)C1CCCO1 (configuration not stated)	EPAC2 ag 7.9µM
COc1cc2c3nnc(-c4ccccc4)c-3cn(Cc3ccc(F)cc3)c2cc1OC	EPAC2 antag 71µM
CCN(CC)S(=O)(=O)c1ccc(O)c(C(=O)OCC(=O)Nc2ccc(OC(F)(F)F)cc2)c1	none
COC(=O)c1c(NC(=O)CC2Nc3ccccc3NC2=O)sc(C)c1C (configuration not stated)	IL2 activator 184.7
Cc1cc(C)c2cc(C(O)c3nnnn3Cc3ccccc3)c(=O)[nH]c2c1 (configuration not stated)	PKM2 activator 13µM
Cc1ccc2[nH]c(=O)c(-c3noc(CC(C)C)n3)cc2c1	none
CCCCN1C[C@H](CO)Oc2cccc(F)c2S1(=O)=O	none (no result: PKM2 activator)

High-throughput results (PubChem BioAssay)
